Reference: PubChem BioAssay AID2315 (National Center for Advancing Translational Sciences (NCATS), 2010)
Among all 290,000 compounds or so, about 27,000 (9.3%) were called active. Only a selection was taken, and actives are over-represented in it overall. Unmarked numbers belong to inactive results. Rule as the data show it: active = inhibition mostly above about 28% (no sharp cut-off); inactive = mostly below about 43%.

Experiment: A qHTS for Small Molecule Inhibitors of Shiga Toxin; also: 0% is about no effect
Details: Vero cells, Shiga toxin protein synthesis inhibition reporter; at 38.7 µM, stronger effect = higher value
`COc1ccc(CN2CN(C3CCCC3)CSC2=S)cc1` gave an inhibition of 17.5%. Molecule `CSc1ccc(/C=N\NC(=O)CC(=O)NC(C)C)cc1` has an inhibition of 14.5%. Work on `O=C(Cc1ccc(Cl)cc1)NC1CCS(=O)(=O)C1` (centres undefined) yielded an inhibition of 1.56%. Molecule `CCOC(=O)c1c(S(=O)(=O)Nc2ccc(CN3CCC(C)CC3)cc2)c(C)n(C)c1C` has an inhibition of -3.73%. `CCC(=O)N1CCN(c2ccccc2NC(=O)COc2cccc(C)c2C)CC1` showed an inhibition of -4.98%. Work on `CCc1ccc(Nc2nnc(SCC(=O)c3ccc4c(c3)NC(=O)CO4)s2)cc1` yielded an inhibition of 32.3%. `CCOc1ccc(C(C(=O)NCCOC)N(CCOC)C(=O)CCC(=O)Nc2ccccn2)cc1` (centres undefined) gave an inhibition of -13.1%. `O=Cc1c(NCCCN2CCCC2=O)c2ccccc2[nH]c1=O` gave an inhibition of 7.22%. In the case of `FC(F)(F)C1CCCN(c2nsc3ccccc23)C1` (centres undefined), the inhibition is reported as -5.61%. `Cc1ccc(S(=O)(=O)NCC(=O)N(CC(=O)NCC2CCCO2)c2cccc(F)c2)cc1` (centres undefined) gave an inhibition of -9.17%. For `O=C1CCCC(O)=C1N=Nc1ccc2ncsc2c1`, the inhibition was 87.8% (active). Molecule `CCCSc1nsc(N)n1` has an inhibition of 11%. `Cc1ccc(S(=O)(=O)N(CC(O)CN2C(=O)NC(C)(C)C2=O)c2cccc([N+](=O)[O-])c2)cc1` (centres undefined) showed an inhibition of -12.9%. In the case of `O=S(=O)(Nc1ccc2nc(-c3ccco3)[nH]c2c1)c1ccccc1`, the inhibition is reported as 70.6% (active). `COc1ccc(C)cc1NC(=O)CNCc1cccs1` gave an inhibition of -6.47%. `COc1ccc(N2C(=O)C(CC(=O)Nc3ccccc3)N(Cc3ccc(OC)c(OC)c3)C2=O)cc1` (centres undefined) gave an inhibition of 40.7%. In the case of `O=C(Nc1ccnn1C1CCN(Cc2cccc(OCCO)c2)CC1)C1CCCC1`, the inhibition is reported as -5.27%. `CC(=O)N1c2ccc(S(=O)(=O)N(C)CC(=O)N(C)Cc3ccccc3)cc2CC1C` (centres undefined) showed an inhibition of -1.97%. Molecule `COC(=O)C1[C@H]2SC(C)(C)C(C(=O)OC)N2C(=O)N1Cc1nc2ccccc2s1` (some centres undefined) has an inhibition of 5.52%. In the case of `Cc1ccc(N(C(=O)CNC(=O)c2ccco2)C(C(=O)NC2CCCC2)c2ccncc2)cc1` (centres undefined), the inhibition is reported as -7.6%. For `CN(C)S(=O)(=O)c1cccc(NC(=O)Cc2ccsc2)c1`, the inhibition was -2.02%. Work on `O=C(CCCN1C(=O)/C(=C/c2cccs2)SC1=S)Nc1ccc(O)cc1` yielded an inhibition of 42.3%. For `Cc1ccc(O)c(CNc2nc3ccccc3n2C)c1`, the inhibition was 75.2% (active). Work on `C/C(=N\NC(=O)C1(C)CC1(Br)Br)c1ccc(C)cc1C` (centres undefined) yielded an inhibition of -7.42%. With `COc1ccc(-c2cc(C(F)(F)F)nc(SCCC(=O)NCc3ccco3)n2)cc1` the inhibition was 25.3% (active). In the case of `Cc1cc(NS(=O)(=O)c2ccc(NC(=S)NC(=O)c3ccc(F)cc3Cl)cc2)no1`, the inhibition is reported as 16.8%. `Cc1ccc(/C=C2/SC(=S)N(CCC(=O)NCCCN3CCOCC3)C2=O)cc1` showed an inhibition of 21.5%. `Cc1cc(=O)oc2c3c(cc(OCC(=O)NCCC(=O)N[C@@H](C)C(=O)O)c12)OC(C)(C)CC3` gave an inhibition of -4.24%. With `Nc1nnnn1CC(=O)N/N=C/c1ccc(-c2cccc(Cl)c2)o1` the inhibition was 14.1%. Work on `CC(C)(C)OC(=O)NNc1c2ccccc2nc2ccccc12` yielded an inhibition of 77%. In the case of `COc1ccc(C(=O)Nc2ccc3c(c2)OCO3)cc1OC`, the inhibition is reported as 99% (active). For `CCOC(=O)Cc1ncccc1C(=O)Nc1ccc(OC)cc1`, the inhibition was 6.55%. For `Cc1ccc(C(=O)NCC(=O)OCC(=O)NC2CCCCCCC2)cc1`, the inhibition was -5.5%. With `COc1cc(/C=N/NC(=O)c2cc(C)n(-c3ccc(F)cc3)c2C)cc(OC)c1O` the inhibition was 43.1% (active). In the case of `CN1CCC(=O)N([C@H](CO)Cc2ccccc2)CC1`, the inhibition is reported as -4.98%. In the case of `CCC(C)NCC(=O)Nc1ccc([N+](=O)[O-])cc1C(=O)Nc1ccccc1F` (centres undefined), the inhibition is reported as 13%. `CCCNC(=O)NCc1ccc(N2CCCC2=O)cc1` showed an inhibition of -8.65%. `Cc1cccc(C)c1NC(=O)N1CC(C)OC(C)C1` (centres undefined) showed an inhibition of -12.3%. `CCc1ccc(-c2cc3c(=O)n(CC(=O)NCCCN4CCN(Cc5ccccc5)CC4)nc(C)n3n2)cc1` gave an inhibition of -5.95%. For `O=C(CN(Cc1ccccc1)C(=O)CCC(=O)Nc1ccccn1)NCCc1ccccc1`, the inhibition was -11.7%. In the case of `Cc1ccnc(Nc2nc3ccccc3s2)n1`, the inhibition is reported as 76.8% (active). Molecule `O=C(O)c1ccccc1-c1ccccc1C(=O)Nc1cccc2ccccc12` has an inhibition of -18.7%. With `CCOC(=O)N1CCN(S(=O)(=O)c2ccc(-n3cnnn3)cc2)CC1` the inhibition was 5.66%. For `CC(=O)Nc1ccc(NC(=O)C2CCCN(S(=O)(=O)c3ccc(Cl)cc3)C2)cc1` (centres undefined), the inhibition was -4.09%. With `CCOC(=O)c1ccc(NC(=O)Cc2cccs2)cc1` the inhibition was 49.2% (active). In the case of `CCc1cccc(CC)c1NC(=S)Nc1ccc2cn[nH]c2c1`, the inhibition is reported as -6.34%. `C=CCn1c(=O)c(C(=O)Nc2ncccc2O)c(O)c2ccccc21` showed an inhibition of 4.1%. Work on `Cc1sc2ncn(CC(=O)NCCCC(=O)NCc3ccc(F)cc3)c(=O)c2c1C` yielded an inhibition of -6.98%. Work on `O=C(Nc1ccc(S(=O)(=O)N2CCCCC2)cc1)c1cnccn1` yielded an inhibition of -1.88%. For `CN(C)c1nnnn1-c1ccc(Cl)cc1`, the inhibition was 32.8%. Molecule `COc1cc(/C=N/N2CCN(c3ccccc3)CC2)ccc1OC(C)=O` has an inhibition of 23.8%. `COc1cccc(CNC(=O)Cn2c(=O)oc3cc(S(=O)(=O)N4CCCCC4)ccc32)c1` showed an inhibition of -6.29%. With `S=C(Nc1ccc(Br)cc1)NC1CCN(Cc2ccccc2)CC1` the inhibition was -5.49%. With `O=C(NCCc1c[nH]c2ccccc12)c1cc2ccccc2oc1=O` the inhibition was 121% (active). In the case of `O=C(NCc1cccs1)c1ccc2c(c1)ncn2C1CCCC1`, the inhibition is reported as 38% (active). Molecule `COc1ccccc1C1C(C(N)=O)=C(C)Nc2nc(CCCO)nn21` (centres undefined) has an inhibition of -12.2%. In the case of `COc1cc(OC)c(C(=O)Nc2ccccc2-c2ccccc2)cc1OC`, the inhibition is reported as -5.65%. Work on `CN(C(=O)C1CCN(c2ncnc3c2nc2n3CCCCC2)CC1)C1CCCCC1` yielded an inhibition of -2.24%. For `Cc1ccccc1NC(=O)N1CCCC1C(=O)NCc1ccccc1` (centres undefined), the inhibition was -8.06%. For `Cc1ccc(Oc2nc(-c3ccccn3)nc3ccccc23)cc1`, the inhibition was 57.7% (active). For `COc1ccc(N2CCN(S(=O)(=O)c3cc(Br)cnc3N)CC2)cc1`, the inhibition was -7.11%. In the case of `Cc1ccc(NC(=O)COc2ccc(/C=N\NC(=O)c3cccnc3)cc2)cc1C`, the inhibition is reported as 11.2%. With `COc1ccc(C(=O)CN(C(=O)c2ccc(Cl)cc2)N2C(=O)c3ccccc3C2=O)cc1` the inhibition was -9%. `O=C(Nc1ccccc1)/C(=C\c1ccco1)NC(=O)c1ccco1` showed an inhibition of 14.3%. `O=C(O)Cc1sc(-c2ccccc2)nc1-c1cccs1` showed an inhibition of 47.2%. In the case of `CS(=O)(=O)N(CC(=O)N1CCN(Cc2ccccc2)CC1)c1ccc2c(c1)OCCO2`, the inhibition is reported as -18.5%. For `CC(C)c1ccccc1OCC(O)CN(CC(O)COc1cccc2ccccc12)C(C)C` (centres undefined), the inhibition was -14.8%. `O=C1Nc2cc(C(=O)N3CCN(c4ccc(F)cc4)CC3)ccc2NC1CSCc1cccc(F)c1` (centres undefined) showed an inhibition of -13.8%. With `O=C(Cc1ccc(Cl)cc1)NC(=S)Nc1ccccc1O` the inhibition was -14.5%. In the case of `Cc1cccc(OC(=O)c2sc3ncn(C)c(=O)c3c2C)c1`, the inhibition is reported as 67.1% (active). Molecule `O=C(CSc1ncnc2c1oc1ccccc12)NC1CCCC1` has an inhibition of -5.84%. In the case of `COc1ccc(-c2nn(CCC#N)cc2C(=O)Nc2ccc(C(C)=O)cc2)cc1`, the inhibition is reported as 25.5%. With `COc1ccc(NC(=O)CCS(=O)(=O)c2cc3c(cc2Cl)NC(=O)CO3)cc1OC` the inhibition was -4.27%. `O=C(O)c1cccc(N2C(=O)Nc3ccccc3N2O)c1` gave an inhibition of 11.8%. With `COc1ccc(C=Nc2cccc3ncccc23)cc1` the inhibition was -17.4%. Molecule `CN(c1ccccc1)S(=O)(=O)c1cc(C(=O)Nc2nc3ccccc3[nH]2)ccc1Cl` has an inhibition of 55.5%. Molecule `CC1CCN(S(=O)(=O)c2ccc3c(ccn3CC(=O)O)c2)CC1` has an inhibition of -22.5%. With `CC(=O)Nc1ccc(S(=O)(=O)N2CCC(NC(=O)c3ccccc3)CC2)cc1` the inhibition was 37.8%. For `COc1ccc2c(c1OC)C(=O)N(c1ccc(O)cc1)C2`, the inhibition was 29.7%. With `COc1ccc(C2NC(=O)C(=O)/C2=C(\O)c2ccc(Cl)cc2)cc1OC` (centres undefined) the inhibition was -18%. For `Cc1ccc(N2CCN(c3ccc(C)cc3)C2c2ccccn2)cc1`, the inhibition was 57.4% (active). For `COc1cc(C(=O)NCc2ccncc2)cc(Br)c1OCc1ccccc1`, the inhibition was -9.85%. For `CC(=O)Nc1ccn(Cc2c(F)cccc2Cl)n1`, the inhibition was 64.3% (active). `C=C(C)C(=O)Nc1cccc(C(C)=O)c1` showed an inhibition of -10.8%. For `CN(CC(=O)Nc1c(Cl)cccc1Cl)C(=O)CNC(=O)C1CCCCC1`, the inhibition was 8.74%. With `CCn1ccnc1CN(C)Cc1nc(-c2ccc3c(c2)OCO3)no1` the inhibition was 50.1% (active). In the case of `COc1ccc(C2CC(c3ccccc3)=NN2C(=O)CSc2nccc(=O)[nH]2)cc1` (centres undefined), the inhibition is reported as 50.8% (active). Work on `NNC(=O)CSc1nnc(-c2ccccc2)n1-c1ccccc1` yielded an inhibition of -7.44%. With `CCCCN1C(=O)/C(=C2/Sc3ccc(Cl)cc3N2CC)SC1=S` the inhibition was 1.9%. With `CCCOC(=O)Nc1sc2c(c1C(=O)OCC)CCC2` the inhibition was -17.5%. For `CNc1[nH]ncc1[N+](=O)[O-]`, the inhibition was 120% (active). With `O=C(Cc1ccccc1Cl)N1CCN(c2ccccn2)CC1` the inhibition was 7.93%. Work on `Cc1nn(-c2ccccc2)c(C)c1/C=C/C(=O)OC(C)C(N)=O` (centres undefined) yielded an inhibition of -6.62%. `O=C(COc1ccccc1)N1CCc2ccccc2C1` showed an inhibition of 38.7%.
